Our source for the Potency and activity (max response) values is PubChem BioAssay (NCATS).

Values joined by “and” are separate entries in the source; they are usually repeats but may differ in a detail not shown here. Identical values can stand only once. Inconclusive results are not listed. Where a structure was tested more than once in an assay, its records may differ in their call. Active and inactive are the calls of the source. Calls come from the whole dose curve; as a rule, active = well fitted curve in the direction sought with a large enough effect; inconclusive = small, poorly fitted or top-dose-only effect, or another doubt; inactive = no such curve, though single readings can be large; an effect the other way counts as inactive or inconclusive.

A short description of assay [1]: Viability qHTS for spleen associated tyrosine kinase inhibitor (SYKi) naive MV4-11 cells (AID 1963823). Note: nearly all actives have a fitted effect of over 40% in size. An outline of the steps:
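Luminescence from CellTiter-Glo, developed 10 min at room temperature, gave viability of MV4-11 cells never exposed to SYK inhibitor. Cells (500/well) had been incubated with compounds for 72 hr under standard culture conditions.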
(In qHTS, concentration-response curves come from the screen itself.)

Assay [2] is described as follows: Viability qHTS for spleen associated tyrosine kinase inhibitor (SYKi) drug resistant MV4-11 cells (AID 1963824). Note: nearly all actives have a fitted effect of over 35% in size. A digest of the protocol:
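SYK-inhibitor-resistant MV4-11 AML cells were seeded at 500 per well onto compound and cultured 72 hours (37 °C, 5% CO2). CellTiter-Glo was then added, and after 10 min at room temperature, luminescence gave viability.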

Assay [3] in a line: Quantitative highthroughput screen to assess conditional lethalithy of NOMO1 cells grown in RPMI1640 with untreated serum (RPMI+s) (AID 1963876).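 For Viability: 100% = DMSO wells and 0% = empty wells without cells.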 Note: nearly all actives have a fitted effect of over 35% in size. A digest of the protocol:
(§1)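 Each medium arm—HPLM with 10% dialyzed FBS, or RPMI1640 with 5 mM glucose and 10% untreated or dialyzed FBS—was screened against an 11-point, 3-fold compound titration for 48 h at 37 °C, with CellTiter-Glo luminescence as endpoint.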

Assay [4] in a line: Quantitative highthroughput screen to assess conditional lethalithy of NOMO1 cells grown in RPMI1640 with dialyzed fetal bovine serum (RPMI+ds) (AID 1963877).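 For Viability: series mostly up to about 46 µM; 100% = DMSO control wells and 0% = empty wells.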 Note: nearly all actives have a fitted effect of over 30% in size. A digest of the protocol: as §1
Assay [5] in a line: Quantitative highthroughput screen to assess conditional lethalithy of NOMO1 cells grown in Human Plasma-Like Medium with dialyzed fetal bovine serum (HPLM+ds) (AID 1963878).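 For Viability: 100% = DMSO wells and 0% = empty wells on each plate.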 Note: nearly all actives have a fitted effect of over 35% in size. An outline of the steps:
as §1

The nature of assay [6]: Quantitative highthroughput screen to assess conditional lethalithy of P12 Ichikawa cells grown in Human Plasma-Like Medium with dialyzed fetal bovine serum (HPLM+ds) (AID 1963879). For Viability: series mostly up to about 46 µM. Note: nearly all actives have a fitted effect of over 35% in size. The note with it: Potency: viability. An outline of the steps: as §1
The nature of assay [7]: Quantitative highthroughput screen to assess conditional lethalithy of P12 Ichikawa cells grown in RPMI1640 with dialyzed fetal bovine serum (RPMI+ds) (AID 1963880).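 For Viability: 100% = DMSO wells and 0% = empty wells on each plate.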 Note: nearly all actives have a fitted effect of over 35% in size. The settings on record: Potency: P12-Ichikawa viability. An outline of the steps:
as §1

The nature of assay [8]: Quantitative highthroughput screen to assess conditional lethalithy of P12 Ichikawa cells grown in RPMI1640 with untreated serum (RPMI+s) (AID 1963881).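 For Viability: series mostly up to about 46 µM; 100% = DMSO wells and 0% = empty wells without cells.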 Note: nearly all actives have a fitted effect of over 35% in size. The note with it: Potency: viability. A digest of the protocol:
as §1

Assay [9] can be described thus: Quantitative highthroughput screen to assess conditional lethalithy of SEM cells grown in Human Plasma-Like Medium with dialyzed fetal bovine serum (HPLM+ds) (AID 1963882). For Viability: series mostly up to about 46 µM. Note: nearly all actives have a fitted effect of over 35% in size. An outline of the steps: as §1
Assay [10] can be described thus: Quantitative highthroughput screen to assess conditional lethalithy of SEM cells grown in RPMI1640 with unreated serum (RPMI+s) (AID 1963883).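 For Viability: 100% = DMSO wells and 0% = empty wells without cells.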 Note: nearly all actives have a fitted effect of over 35% in size. A digest of the protocol: as §1
Assay [11] is described as follows: Quantitative highthroughput screen to assess conditional lethalithy of SEM cells grown in RPMI1640 with dialyzed fetal bovine serum (RPMI+ds) (AID 1963884).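 For Viability: series mostly up to about 46 µM; 100% = DMSO control wells and 0% = empty wells without cells.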 Note: nearly all actives have a fitted effect of over 35% in size. An outline of the steps: as §1
Assay [12] in a line: Cellular viability qHTS for adrenocortical cancer (ACC) cell line SW-13 (AID 1963989).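 For activity (max response): cells grown in serum-free medium with ITS supplement; % is set by controls: 0 for no effect and ±100 for the full control effect.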 Note: nearly all actives have a fitted effect of over 65% in size. The note with it: SW-13 ACC cells viability, CellTiter-Glo, 48 h; activity (max response): stronger effect = lower value. A digest of the protocol: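 Here, serum-free SW-13 cultures were dosed up to 46 uM. Following 48 h, ATP-dependent luminescence (CellTiter-Glo) reported viable cells, and logistic modeling produced IC50 values.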

Assay [13] is described as follows: Cellular viability qHTS for adrenocortical cancer (ACC) cell line NCI-H295R (AID 1963990). Note: nearly all actives have a fitted effect of over 60% in size. A digest of the protocol:
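Viability of NCI-H295R after 48 h of treatment (final up to 46 uM) measured through cellular ATP luminescence.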
Potency is the fitted concentration of half-maximal effect.

Take `C[C@@H](NCCCc1cccc(C(F)(F)F)c1)c1cccc2ccccc12`: the Potency in [1] is 10.6 µM (active); in assay [2], 13.3 µM (active) and 7.42 µM (active); in [12] it was 20.6 µM (active) and 25.1 µM (active); in assay [13], 5.17 µM (active) and 8.91 µM (active). Moreover, the Potency entry in assay [3], in [4], in assay [5], in assay [6], in [7] and in assay [8] was “inactive” each time. The Potency entry in assay [9], in assay [10] and in assay [11] was “inactive” each time.

On to `CC(=O)Nc1ccc([C@H](C)C(=O)Nc2ncc(C(C)C)s2)cc1`, for which the Potency is 1.66 µM (active) in assay [1]; 4.61 µM (active) in assay [2]; 4.69 µM (active) in assay [3]; 8.33 µM (active) in assay [4]; 7.43 µM (active) in assay [5]; 11.8 µM (active) in [6]. Moreover, the Potency in assay [7] is 10.5 µM (active); in assay [8], 11.8 µM (active); in [9] it was 6.62 µM (active); in assay [10], 7.43 µM (active); in [11], 7.43 µM (active); in assay [12] it was 1.26 µM (active). In addition, the Potency in assay [13] was 3.55 µM (active).

Turning to `CCN(c1ccccc1)c1cc(NC)[n+](C)c(C)n1`, the Potency in assay [1] and in assay [2] was 18.6 µM (active) throughout. Besides, the Potency result in assay [3], in [4], in assay [5], in assay [6], in [7] and in [8] was “inactive” throughout. The Potency entry in assay [9], in assay [10], in [11] and in [13] was “inactive” throughout. The activity (max response) in assay [12] is -0.574% (inactive).

As to `Cc1cc(-c2ncc(CC(=O)Nc3ccc(-c4cnccn4)cn3)cc2C)ccn1`, the Potency in [1] is 5.25 µM (active); in assay [2], 2.06 µM (active). In addition, the Potency entry in assay [3], in [4], in assay [5], in [6], in assay [7] and in assay [8] was “inactive” throughout. Moreover, the Potency entry in [9], in assay [10], in assay [11] and in assay [13] was “inactive” in each case. Further, in assay [12], the activity (max response) was -24.1% (inactive).

Consider `Cc1noc(-c2ccc(CSCCC(=O)O)cc2)c1NC(=O)OC(C)c1ccccc1Cl` (stereo not given), for which the Potency result in [1], in assay [2], in assay [3], in assay [4], in assay [5] and in assay [7] was “inactive” throughout. Further, the Potency result in assay [8], in [9], in assay [10], in assay [11] and in assay [13] was “inactive” each time. In [6], the Potency is 18.7 µM (active). For the same compound, the activity (max response) in [12] was -1.37% (inactive).

On to `CC(C)(C)C(=O)Oc1ccc2c(c1)nc(NC(=O)c1cccc([N+](=O)[O-])c1)n2CCCO`, for which the Potency is 4.68 µM (active) in [1] and 9.34 µM (active) in [2]. Also, the Potency result in assay [3], in assay [4], in assay [5], in assay [6], in assay [7] and in assay [8] was “inactive” throughout. The Potency result in [9], in [10], in assay [11] and in [13] was “inactive” in each case. Besides, the activity (max response) in assay [12] was -24.3% (inactive).

Take `COc1ccc([C@@H]2CNC(=O)C2)cc1OC1CCCC1`: the Potency result in assay [1], in [2], in assay [3], in [4], in [5] and in assay [6] was “inactive” throughout. Also, the Potency entry in assay [7], in [8], in [9], in [10], in assay [11] and in assay [13] was “inactive” in each case. Further, the activity (max response) in assay [12] is -15.2% (inactive).

Take `C=C1C(=O)[C@@]23C(CC[C@@H]1[C@H]2O)[C@@]12CO[C@]3(O)[C@@H](O)[C@@H]1C(C)(C)CC[C@@H]2O` (stereo not given in full): the Potency in assay [1] is 1.32 µM (active); in assay [2], 1.3 µM (active); in assay [3], 20.9 µM (active); in [4], 23.5 µM (active); in [5] it was 18.7 µM (active); in assay [6], 13.2 µM (active). Also, the Potency in assay [7] is 7.43 µM (active); in [8], 7.43 µM (active); in [9], 8.33 µM (active); in assay [10], 3.72 µM (active); in assay [12] it was 28.2 µM (active); in [13], 10 µM (active).

With `NCCc1ccc(O)c(O)c1`, the Potency is 20.9 µM (active) in assay [1]; “inactive and 18.6 µM (active)” in assay [2]; 14.8 µM (active) in assay [3]; 14.8 µM (active) in assay [4]; 9.35 µM (active) in [5]; 18.7 µM (active) in assay [9]. In addition, the Potency in assay [11] was 26.4 µM (active). The Potency entry in assay [6], in assay [7], in [8] and in [13] was “inactive” each time. The activity (max response) in [12] was -9.5% (inactive) and -1.11% (inactive).

On to `N=c1ccn2c(n1)O[C@H]1[C@@H](O)[C@@H](CO)O[C@H]12`, for which the Potency in assay [1] is 2.95 µM (active); in [2], 3.32 µM (active); in assay [3], 2.96 µM (active); in assay [4], 1.48 µM (active); in assay [5], 1.48 µM (active); in [6], 0.132 µM (active). Also, the Potency was 0.132 µM (active) in assay [7]; 0.118 µM (active) in assay [8]; 0.132 µM (active) in assay [9]; 0.132 µM (active) in assay [10]; 0.0935 µM (active) in [11]. Besides, the Potency entry in [13] was “inactive”.

On to `CC(C(=O)O)c1cccc(C(=O)c2ccccc2)c1` (stereo not given), for which the Potency result in assay [1], in [2], in [3], in [4], in assay [5] and in assay [6] was “inactive” each time. In addition, the Potency result in assay [7], in assay [8], in assay [9], in assay [10] and in assay [13] was “inactive” each time. Besides, the activity (max response) in assay [12] is 3.98% (inactive) and 6.3% (inactive).

Consider `Nc1ncnc2c1ncn2[C@@H]1O[C@H](CO)[C@@H](O)[C@@H]1O`, for which the Potency entry in [1], in assay [2], in assay [9] and in [11] was “inactive” throughout. In addition, the Potency in [3] is 9.35 µM (active); in assay [4], 8.33 µM (active); in assay [5], 5.9 µM (active); in assay [6], 7.43 µM (active); in [7] it was 14.8 µM (active); in [8], 6.62 µM (active). The activity (max response) in assay [12] was -11.9% (inactive).
